This passage reports Potency and viability (% of control) results from PubChem BioAssay (NCATS).

Structures are written as SMILES. Results filed as inconclusive are left out. Entries that show only a call come without a potency. A number with no mark means an inactive call. The source made the active and inactive calls. The call rests on the fitted dose curve; in most records, active means well fitted cell-killing curve with a large enough effect; inconclusive means small, poorly fitted or top-dose-only effect, or effect the other way; inactive means no such curve, though single readings can be large or run the other way.
Potency means the concentration at half of the fitted maximal effect.

A short description of this test: Viability qHTS for spleen associated tyrosine kinase inhibitor (SYKi) naive MV4-11 cells (AID 1963823). Further: nearly all actives have a fitted effect of over 40% in size. The note with it: MV4-11 AML viability, CellTiter-Glo luminescence, 72 h; series mostly up to 45 µM. An outline of the steps: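 Compounds were dispensed acoustically onto plates, MV4-11 cells (SYKi-naive) added at 500 per well, and plates incubated 72 hr at 37 C. CellTiter-Glo was added and luminescence measured after 10 min.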
In general terms: qHTS replaces the single test concentration by a dilution series.
Turning to `O=C(O)CC1CC(c2ccccc2)=NO1` (stereo unspecified), the Potency entry was “inactive”.

Turning to `CC[C@H]1CN(c2nc(N)c(C(N)=O)nc2Cl)CCN1C1CCN(Cc2ccc(Cl)cc2)CC1`, the Potency entry was “inactive”.

For the compound `CCOC(=O)c1ccc(OCCC2CCN(c3ccc(C)nn3)CC2)cc1`, the Potency result is “inactive”.

Take `O=C(O[C@@H]1O[C@H](CO)[C@@H](O)[C@H](O)[C@H]1O)c1ccccc1`: the Potency result is “inactive”.

Consider `CC1C(=O)CC2C3CCC(C(=O)O)C12CC3(C)CO` (stereo unspecified), for which the Potency result was “inactive”.

Regarding `C[C@H]1[C@H](C)CC[C@]2(C(=O)O)CC[C@]3(C(=O)O)C(=CCC4[C@@]5(C)CC[C@H](O[C@@H]6O[C@@H](C)[C@H](O)[C@@H](O)[C@H]6O)C(C)(C)C5CC[C@]43C)[C@H]12` (stereo partly specified), the Potency entry is “inactive”.

For `COc1cc2nc(N3CCN(C(=O)COc4c(OC)cccc4C(C)C)CC3)nc(N)c2cc1OC`, the Potency is 20.6 µM (active).

Take `C[C@@H]1CC[C@@]23CC[C@]4(C)[C@@](C=CC5[C@@]6(C)CC[C@H](O)C(C)(C)C6CC[C@]54C)(OC2=O)C3[C@H]1C` (stereo partly specified): the Potency result was “inactive”.

On to `CC(=O)CC1CCC(C(C)C(=O)OCC(O)CO)O1` (stereo unspecified), for which the Potency result was “inactive”.

For `C[C@@H]1O[C@@H](O[C@@H]2CO[C@@H](O[C@H]3CC[C@@]4(C)C(CC[C@]5(C)C4CC=C4[C@@H]6CC(C)(C)CC[C@]6(C(=O)O[C@@H]6O[C@H](CO)[C@@H](O)[C@H](O)[C@H]6O)CC[C@]45C)[C@]3(C)CO)[C@H](O)[C@H]2O[C@@H]2O[C@H](CO)[C@@H](O)[C@H](O)[C@H]2O)[C@H](O)[C@H](O)[C@H]1O` (stereo partly specified), the viability (% of control) was 57.4% [at 9.25 µM].

Regarding `C=C(COC(=O)CC(C)C)C1Cc2cc(C(C)=O)ccc2O1` (stereo unspecified), the Potency entry was “inactive”.

As for `C/C=C/C=C/C=C/C(=O)O[C@@H]1C=C(CO)[C@](O)(CO)[C@@]2(C)CCCC(C)(C)[C@H]12`, the Potency was 16.1 µM (active).

On to `C=C1CCC(OC(C)=O)C2(C)CC3OC(=O)C(C)=C3CC12` (stereo unspecified), for which the Potency entry is “inactive”.

As for `Nc1nc2c(nc(Br)n2[C@@H]2O[C@@H]3COP(=O)(O)O[C@H]3[C@H]2O)c(=O)[nH]1`, the Potency entry was “inactive”.

Consider `C=CC(C)(O)CC[C@H]1C(=C)CCC2[C@](C)(C(=O)O)CCC[C@@]21C` (stereo partly specified), for which the Potency result was “inactive”.

For the compound `CC(NC(=O)Cc1cc(F)cc(F)c1)C(=O)NC1C(=O)N(C)c2ccccc2-c2ccccc21` (stereo unspecified), the Potency was 5.17 µM (active).

For the compound `COc1cccc2cc3c(c(O[C@@H]4O[C@H](CO[C@@H]5O[C@H](CO)[C@@H](O)[C@H](O)[C@H]5O)[C@@H](O)[C@H](O)[C@H]4O)c12)C(C)OC3=O` (stereo partly specified), the Potency result was “inactive”.

As to `C=CC(C)(C)C12C=C(OC)C(=O)N3C(C(C)C)C(=O)NC31N(OC)c1ccccc12` (stereo unspecified), the Potency result is “inactive”.

Take `CC(=O)O[C@H](C[C@@H](C)[C@H]1C(=O)[C@H](O)[C@@]2(C)[C@@H]3CCC4C(C)(C)[C@@H](O[C@@H]5OC[C@H](O)[C@H](O)[C@H]5O)CC[C@@]45C[C@@]35CC[C@]12C)[C@@H]1OC1(C)C` (stereo partly specified): the Potency entry was “inactive”.

Regarding `C[C@@H]1CC2C3C[C@H](F)C4=CC(=O)C=C[C@]4(C)[C@@]3(F)[C@@H](O)C[C@]2(C)[C@@]1(OC(=O)c1ccco1)C(=O)SCF` (stereo partly specified), the Potency was 6.61 µM (active).

With `O=C(/C=C/c1ccc(O)c(O)c1)O[C@H]1[C@H](OC2CCCCC2O)O[C@H](CO)[C@@H](O)[C@@H]1O` (stereo partly specified), the Potency entry was “inactive”.

In the case of `O=C(O)c1c[nH]c2c(ccc3ccccc32)c1=O`, the Potency is 23.1 µM (active).

As to `COc1ccc(CCN(C)CCCC(C#N)(c2cc(OC)c(OC)c(OC)c2)C(C)C)cc1OC` (stereo unspecified), the Potency is 23.7 µM (active).

Take `CC(O)/C=C/C1OC(=O)CC1Nc1ccc(C(=O)O)cc1` (stereo unspecified): the Potency entry is “inactive”.

For the compound `C[C@@H]1CCC2C(C)(C)[C@H](O)[C@H](O)C[C@]2(C)[C@@]12Cc1c(O)cc3c(c1O2)CN(CCCC(=O)O)C3=O` (stereo partly specified), the Potency entry is “inactive”.

For `CC(C)C[C@H](NC(=O)CNC(=O)OCc1ccccc1)C(=O)N[C@@H](Cc1ccccc1)C(=O)CCl`, the Potency was 18.4 µM (active).

As to `COc1ccc(NC(=O)c2ccc(-c3ccc(-c4nnc(C)o4)cc3C)cc2)cc1N1CCN(C)CC1`, the Potency was 23.1 µM (active).

On to `CC12CCC3c4ccc(O)cc4CCC3C1CCC2OC1OC(C(=O)O)C(O)C(O)C1O` (stereo unspecified), for which the Potency result is “inactive”.

`COC(=O)C1=COC(OC2OC(CO)C(O)C(O)C2O)C2C(C)C(OC(C)=O)C(OC(=O)c3ccccc3)C12` (stereo unspecified): the Potency entry was “inactive”.

`C=C1C(=O)O[C@@H]2/C=C(\C)CC/C=C(\C(=O)O[C@@H]3O[C@H](CO)[C@@H](O)[C@H](O)[C@H]3O)CC[C@@H]12`: the Potency entry was “inactive”.

On to `CCOc1cccc2c1OC(c1ccc(F)cc1)C([N+](=O)[O-])=C2` (stereo unspecified), for which the Potency was 1.16 µM (active).
